NPSR antagonist – qHTS Assay for Antagonists of the Neuropeptide S Receptor: cAMP Signal Transduction | Q6W5P4 | CHO-NPSR cells, cAMP TR-FRET, antagonist mode | Potency, µM (top dose mostly 38.3 µM), actives largely listed as inhibitors | 220,000 compounds, 1% hits; also: nearly all actives have a fitted effect of over 50% in size
RORg inh – qHTS for inhibitors of ROR gamma transcriptional activity. Nuclear receptor ROR-gamma (Mus musculus), P51450. Drosophila S2 Gal4-RORgamma UAS-luciferase reporter, 20 h. Potency, µM (series often up to 53.6 µM), actives largely listed as inhibitors. 310,000 compounds, 5.4% hits. AID 2551, 2010; also: nearly all actives have a fitted effect of over 60% in size
Target sequence (P51450 whole entry, looked up, the tested form may be a part): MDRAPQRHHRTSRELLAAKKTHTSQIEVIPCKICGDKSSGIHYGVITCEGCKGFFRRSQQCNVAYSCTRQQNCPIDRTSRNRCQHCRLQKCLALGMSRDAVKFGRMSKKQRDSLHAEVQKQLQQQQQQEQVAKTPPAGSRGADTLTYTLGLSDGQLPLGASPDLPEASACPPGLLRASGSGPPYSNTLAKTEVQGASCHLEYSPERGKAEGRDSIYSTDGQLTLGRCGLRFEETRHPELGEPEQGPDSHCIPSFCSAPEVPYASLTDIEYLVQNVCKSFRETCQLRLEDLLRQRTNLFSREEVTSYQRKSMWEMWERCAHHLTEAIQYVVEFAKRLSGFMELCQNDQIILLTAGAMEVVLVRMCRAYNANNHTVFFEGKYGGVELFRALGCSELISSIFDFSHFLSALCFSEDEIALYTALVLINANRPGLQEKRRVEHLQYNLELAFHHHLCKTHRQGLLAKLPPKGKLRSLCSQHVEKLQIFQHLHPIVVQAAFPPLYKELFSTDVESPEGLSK
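Drosophila S2 cells stably expressing Gal4-DBD/mouse RORγ fusion under metallothionein promoter plus UAS-luciferase; compound 1 h, then 700 uM CuSO4 induction for 20 h at ambient temperature; inhibition read as reduced luminescence.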
B2AR arrestin – qHTS assay of beta-arrestin-biased ligands of beta2-adrenergic receptor | 330,000 compounds, 0.02% hits | Potency, µM (highest dose often 46.1 µM), usual class: activators | Beta-2 adrenergic receptor (Homo sapiens), P07550 | beta-arrestin recruitment to beta2AR, cell-based reporter; also: nearly all actives have a fitted effect of over 65% in size
VP16 counter – VP16 counterscreen qHTS for inhibitors of ROR gamma transcriptional activity | Drosophila S2 Gal4-VP16 UAS-luciferase, luminescence, 20 h | Potency, µM (titrated, usually from 53.6 µM), hits mostly inhibitors | 310,000 compounds, 3.5% hits;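 also: Gal4-VP16 expression switched on by copper sulfate through the metallothionein promoter; nearly all actives have a fitted effect of over 50% in size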
Numbers stand for hits; - = inactive; ? = inconclusive; . = not tested or not shown; [ ] = remark or other dose. Compounds with a hit are over-represented: about 5.7% of the library has one in this group of screens. Calls follow the shape of the dose curve; as a rule, active = well fitted curve in the direction sought with a large enough effect; inconclusive = small, poorly fitted or top-dose-only effect, or another doubt; inactive = no such curve, though single readings can be large; an effect the other way counts as inactive or inconclusive.

SMILES	NPSR antagonist	RORg inh	B2AR arrestin	VP16 counter
Clc1ccccc1-c1nc(-c2cccnc2)no1	-	?	.	-
COc1ccc2[nH]cc(CCNc3cc(-c4c(C)noc4C)ncn3)c2c1	.	-	.	-
Cc1ccc2nc(-c3ccccc3N)[nH]c2c1	-	10µM	-	-[10 µM]
Cc1[nH]n(-c2ccccc2)c(=O)c1N=Nc1ccccc1C(=O)N1CCOCC1	-	?	-	-
Cc1ccc(S(=O)(=O)N2CCN(c3ccccc3)CC2)cc1C(=O)NC1CCCCC1	.	-	-	-
COCCN1CCN(C(=O)c2ccc3nc(Cc4ccc(OC)c(OC)c4)oc3c2)CC1	.	?	-	7.1µM
Cc1ccc(OCC(=O)NC2=NCCS2)cc1	-	-	-	-
CCCCCCCCCCCCCCCC(=O)OCC(COP(=O)(O)OCC[N+](C)(C)C)OC(=O)CCCCCCCCCCCCCCC (stereo unspecified)	.	-	.	-
CC(C)c1ccc(NC(=S)N2CCN(C)CC2)cc1	.	-	-	-
O=C(Nc1nc2c(s1)CCCC2)c1cccc(S(=O)(=O)N2CCCc3ccccc32)c1	-	3.2µM	-	13µM
COc1cc(/C=N/NC(=S)NC2CC3CC2C2C=CCC32)ccc1O (stereo unspecified)	?	1.6µM	-	4.5µM
O=CNC(n1cnc2c(N3CCOCC3)ncnc21)C(Cl)(Cl)Cl (stereo unspecified)	-	-	-	-
Cc1ccc(C(=O)N/N=C\c2ccc3c(c2)OCO3)cn1	.	-	-	-
S=c1[nH]nc(COc2ccccc2)n1/N=C/c1ccccn1	-	?	-	-
CCCCC1=CC2=C(OC(C)=O)C(=O)C(C)(OC(=O)c3ccc(Cl)nc3)C(=O)C2=CO1 (stereo unspecified)	.	-	.	-
CCC[C@@H]1CC(C(=O)NC(C2O[C@H](SC)C(OP(=O)(O)O)[C@H](O)[C@H]2O)[C@H](C)Cl)N(C)C1 (stereo partly specified)	.	-	.	-
c1ccc(CNc2c3c(nc4ncnn24)CCCC3)nc1	-	7.1µM	-	-[0.365 µM]
Cc1ccc(-c2nnc3n2CCCCC3)cc1	-	-	.	-
Cc1ccc(NC(=S)N/N=C/c2c(Cl)cccc2Cl)c(C)c1	-	0.79µM	-	0.89µM
Cc1cc(C)cc(C(=O)NCCCN2CCOCC2)c1	.	-	-	-
COc1ccc(Nc2c([N+](=O)[O-])ccc3c2=NC2(CCCCC2)N=3)cc1	10µM	-	-	-
COCCCN(C(=S)NC(=O)c1ccc(Br)cc1)c1c(N)n(Cc2ccccc2)c(=O)[nH]c1=O	-	10µM	-	-
O=S(=O)(NCc1ccccc1)c1ccc(NC(=S)NCc2ccco2)cc1	.	?	-	-
CC(Oc1ccc(Cl)cc1)C(=O)N/N=C/c1ccsc1 (stereo unspecified)	-	11µM	-	?
CC1CCC2(CC1)C(Nc1cccc(Cl)c1)=NC(=S)N2CC#N (stereo unspecified)	?	3.5µM	-	3.2µM
SMILES	NPSR antagonist	RORg inh	B2AR arrestin	VP16 counter
COc1ccc(-c2cc(-c3ccc(C)cc3)n[nH]2)c(O)c1	.	2.51µM	-	20µM
CC(C)(C)CC(=O)NC(=S)NCCc1ccccc1	-	7.1µM	-	10µM
Cc1ccc(NC(=S)N2CCN(c3ncccn3)CC2)c(C)c1	-	35µM	-	?
Cc1cccc(NC(=S)N(CCN(C)C)C(C)c2cccnc2)c1 (stereo unspecified)	-	-	-	-[10 µM]
CCCn1c(-c2ccncc2)n[nH]c1=S	-	?	-	-
CC(C)(C)OC(=O)CNC(=O)c1nc[nH]c1C(=O)NCC(=O)OC(C)(C)C	-	-	-	-
CC1(C)CNC(=O)c2sc(NC(=O)c3ccccc3Cl)nc2C1	-	?	-	-
Cc1ccc(SCC(c2ccccc2)N2CCN(C)CCC2=O)cc1 (stereo unspecified)	.	-	.	-
Cn1c(-c2cccc(Br)c2)cnc1NCc1ccccc1O	.	-	-	-
C/C(=N/NC(N)=S)c1ccccc1[N+](=O)[O-]	-	7.1µM	-	?
Nc1ccc(C(=O)N2CCN(S(=O)(=O)c3ccc4c(c3)OCCCO4)CC2)cc1[N+](=O)[O-]	.	.	-	.
C[C@H]1CN(CCc2ccccc2)C(=O)[C@@H]1CC(=O)NCc1ccccc1	.	-	-	?
COc1ccc(CCNC(=O)CC(c2ccccc2)c2cccc(C)c2O)cc1OC (stereo unspecified)	1µM	-	-	-
Nc1ccc(Cl)cc1Cl	.	-	.	-
O=C(NC(=S)NCc1ccccc1)c1cccs1	.	5.01µM	-	7.94µM
CS(=O)(=O)c1ccc(C(=O)Nc2ccc(N3CCOCC3)cc2)c(Cl)c1	-	-	-	-
Cc1ccc(C(=O)NC(=S)Nc2c(C)ccc3nsnc23)cc1	-	10µM	-	?
CCc1ccccc1NC(=S)NN	-	11µM	?	?
COc1ccc(Cl)cc1NC(=O)CN(C)CC(=O)Nc1ccc(C)cc1Br	-	-	-	-[10 µM]
Cc1c([N+](=O)[O-])nnn1-c1cc(Cl)cc(Cl)c1	-	-	-	-
Cc1[nH]c2c(ccc3cccnc32)c1C	-	-	-	-
O=C(NNC(=S)NC(=O)c1cccs1)c1ccc(O)cc1	.	7.9µM	-	11µM
Cc1ccc(NC(=S)/N=C(\N)Nc2nc(C)c3cc(C)c(C)cc3n2)cc1C	-	2.24µM	-	5.01µM
CC(NC(=O)c1ccccc1)C(=O)NC1=NCCS1 (stereo unspecified)	-	-	-	-
CCc1n[nH]c(=S)n1/N=C/c1ccc(N(CC)CC)cc1	-	2.8µM	?	6.3µM
SMILES	NPSR antagonist	RORg inh	B2AR arrestin	VP16 counter
COc1ccc(CCNC(=O)C2CCCN(c3ncccn3)C2)cc1 (stereo unspecified)	-	-	-	-[10 µM]
CC(C)NCCCCOc1ccc(Br)cc1Cl	?	-	-	-
COc1cc2ccccc2cc1C(=O)OCC(=O)N(CC(C)C)c1c(N)n(Cc2ccccc2)c(=O)[nH]c1=O	.	.	-	.
Cc1cc2nc(C3CCCN(C(=S)Nc4ccccc4C)C3)[nH]c2cc1C (stereo unspecified)	-	20µM	-	-
Cc1ccc(C(=O)NC(=S)NCCCN2CCOCC2)cc1	-	18µM	-	-
CCOC(=O)C1=NN(C(=O)c2ccccc2)C(O)(c2ccc(C)cc2)C1 (stereo unspecified)	-	10µM	-	28µM
C1=C(CCNCC2CC2)CCCC1	-	5µM	-	-
CC(C)[C@@H](CC(=O)N[C@@H]1CCCC[C@H]1C(=O)N[C@H](CC(=O)N[C@@H](CCC(=O)O)CC(=O)O)Cc1c[nH]c2ccccc12)NC(=O)C[C@H](Cc1ccccc1)NC(=O)[C@@H]1CCCC[C@H]1N	.	-	.	-
O=C(N/N=C/c1cn(-c2cccs2)nc1-c1ccccc1)c1ccccc1Cl	-	3.5µM	-	7.9µM
N#Cc1ccccc1OCC(=O)NCC(c1cccs1)N1CCOCC1 (stereo unspecified)	.	-	-	-
COC(=O)c1cc(OC)c(OC)cc1NC(=O)c1ccc(C)o1	-	-	-	-
COc1cccc(-c2coc3c(C)c4oc(=O)c(CCC(=O)O)c(C)c4cc23)c1	.	-	-	-
C[C@@H](NC(=O)c1nc[nH]c1C(=O)NCC(=O)OC(C)(C)C)c1ccccc1	.	10µM	-	?

Screening results from PubChem.
